Calls of active or inactive are those of the source. Unless noted, no rule for the calls is given here.
Key:
[1] = resazurin metabolic signal in HepG2 cells – cell-based, resazurin fluorescence, 24 h, PK04 Diversity Set, profiling panel (AID 1172); settings: HepG2 viability, higher = more signal
[2] = budding yeast growth changes without added modifier – OD600, strain BY4716, 24 h, basal condition, primary screen (AID 1173); settings: S. cerevisiae BY4716 growth, OD600, 24 h; higher = more signal, called active from +8 up or from −8 down
[3] = viability profiling in MM1S myeloma cells – cell-based, resazurin fluorescence, basal, 24 h, PK04 Diversity Set, profiling panel (AID 1174); settings: higher = more signal, called active from +8 up or from −8 down;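 also: MM1S multiple myeloma cell line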
[4] = target: Dihydroorotate dehydrogenase (quinone), mitochondrial (Plasmodium falciparum (isolate 3D7)) (UniProt Q08210); test: inhibition of P. falciparum DHODH – biochemical, C-terminal His tag, absorbance 600 nm, primary screen (AID 1175); settings: PfDHODH enzyme, DCIP absorbance 600 nm; higher = more signal, called active from +8 up or from −8 down;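 also: recombinant parasite enzyme with a five histidine tag at its C terminus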
[5] = inhibition of PAO1 biofilm formation – strain PAO1, LB-PBS medium, absorbance 600 nm, primary screen (AID 1176); settings: P. aeruginosa PAO1 growth/biofilm, A600, 12 h; higher = more signal
[6] = growth modulation of vineyard yeast isolate – strain RM11-1a, OD600, basal, 24 h, primary screen (AID 1177);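 also: cultures grown under basal conditions with no added stressor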; settings: S. cerevisiae RM11-1a growth, OD600, 24 h; higher = more signal, called active from +8 up or from −8 down
[7] = growth of efflux-deficient E. coli DRC39 – strain DRC39, OD650, 24 h, E. coli filamentation inducers, primary screen (AID 1178);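 also: growth measured as culture turbidity by optical density at 650 nm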; settings: E. coli DRC39 acrAB, higher = more signal, called active from +8 up or from −8 down
[8] = growth of efflux-deficient E. coli DRC39 – strain DRC39, OD650, 48 h, E. coli filamentation inducers, primary screen (AID 1179);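 also: screen aims at cell division blockers that make cells filament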; settings: E. coli DRC39 delta-acrAB growth, higher = more signal, called active from +8 up or from −8 down
[9] = viability profiling in RPMI8226 myeloma cells – cell-based, resazurin fluorescence, basal, 24 h, PK04 Diversity Set, profiling panel (AID 1180); settings: higher = more signal;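 also: RPMI8826 multiple myeloma cell line at 5000 cells per well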
[10] = target: E3 ubiquitin-protein ligase XIAP (Homo sapiens) (UniProt P98170); test: small molecules binding XIAP protein – biophysical, small-molecule microarray, fluorescence 635 nm, primary screen (AID 1181); settings: higher = more signal;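 also: score merges 667 nm emission and signal to noise over triplicate slides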
[11] = tested on: XIP peptide (Xip251-270) binding; test: XIP fragment 251-270 binding compounds – biochemical, small-molecule microarray, fluorescence 635/667 nm, 0.1 µg/mL protein, primary screen (AID 1182); settings: fluorescent protein binding, 635 nm, higher = more signal, called active from +8 up or from −8 down
XIP peptide (Xip251-270) = test: compounds binding XIP fragment 251-270 – biochemical, small-molecule microarray, fluorescence 635/667 nm, 0.5 µg/mL protein, primary screen (AID 1183); settings: fluorescence 635 nm, higher = more signal
[12] = blood-stage malaria parasite viability loss – strain 3D7, DAPI fluorescence, 100 nL, primary screen (AID 1184);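 also: parasites grown inside human red blood cells in medium with human serum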; settings: P. falciparum 3D7 growth, 3 d, higher = more signal
[13] = target: Homeobox protein Hox-A13 (Mus musculus) (UniProt Q62424); test: disruptors of Hoxa13 oligonucleotide interaction – biochemical, fluorescence polarization, labeled oligonucleotide, primary screen (AID 1185); settings: Hoxa13:DNA binding, 15 min, higher = more signal, called active from +8 up or from −8 down
[14] = blockers of DNA damage checkpoint Chk1 activation – imaging, HeLa, hydroxyurea, phospho-Chk1 antibody, percent positive cells, primary screen (AID 1186); settings: hydroxyurea-induced phospho-Chk1 immunofluorescence imaging, higher = more signal
[15] = blockers of DNA damage checkpoint Chk1 activation – imaging, HeLa, hydroxyurea, phospho-Chk1 nuclear intensity, primary screen (AID 1187); settings: hydroxyurea-induced phospho-Chk1 immunofluorescence imaging, higher = more signal

Homeobox protein Hox-A13 (Mus musculus), sequence (Q62424 whole entry, looked up): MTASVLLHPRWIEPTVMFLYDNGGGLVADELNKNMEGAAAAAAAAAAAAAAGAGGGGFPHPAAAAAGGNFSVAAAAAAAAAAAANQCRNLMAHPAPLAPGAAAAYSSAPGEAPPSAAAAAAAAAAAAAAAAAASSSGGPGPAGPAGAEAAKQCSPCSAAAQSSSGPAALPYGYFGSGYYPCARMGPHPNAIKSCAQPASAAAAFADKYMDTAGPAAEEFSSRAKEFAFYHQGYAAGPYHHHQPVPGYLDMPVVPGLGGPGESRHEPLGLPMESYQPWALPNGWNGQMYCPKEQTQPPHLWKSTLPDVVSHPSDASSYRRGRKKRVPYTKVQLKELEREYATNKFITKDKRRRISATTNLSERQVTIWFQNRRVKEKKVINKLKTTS
E3 ubiquitin-protein ligase XIAP (Homo sapiens), sequence (P98170 whole entry, looked up, the tested form may be a part): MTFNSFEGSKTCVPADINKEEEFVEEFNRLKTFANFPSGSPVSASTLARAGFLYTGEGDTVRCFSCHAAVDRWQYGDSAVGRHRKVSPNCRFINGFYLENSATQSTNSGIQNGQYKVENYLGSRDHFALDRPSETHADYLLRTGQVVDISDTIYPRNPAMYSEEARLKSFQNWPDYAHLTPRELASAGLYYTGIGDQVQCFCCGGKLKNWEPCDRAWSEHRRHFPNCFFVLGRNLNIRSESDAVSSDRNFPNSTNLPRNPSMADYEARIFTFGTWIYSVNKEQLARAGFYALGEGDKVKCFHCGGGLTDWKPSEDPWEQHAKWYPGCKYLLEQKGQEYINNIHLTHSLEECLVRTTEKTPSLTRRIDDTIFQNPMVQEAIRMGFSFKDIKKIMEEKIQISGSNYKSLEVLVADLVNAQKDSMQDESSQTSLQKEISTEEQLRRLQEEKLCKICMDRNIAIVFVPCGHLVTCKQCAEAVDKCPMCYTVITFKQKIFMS
Dihydroorotate dehydrogenase (quinone), mitochondrial (Plasmodium falciparum (isolate 3D7)), sequence (Q08210 whole entry, looked up): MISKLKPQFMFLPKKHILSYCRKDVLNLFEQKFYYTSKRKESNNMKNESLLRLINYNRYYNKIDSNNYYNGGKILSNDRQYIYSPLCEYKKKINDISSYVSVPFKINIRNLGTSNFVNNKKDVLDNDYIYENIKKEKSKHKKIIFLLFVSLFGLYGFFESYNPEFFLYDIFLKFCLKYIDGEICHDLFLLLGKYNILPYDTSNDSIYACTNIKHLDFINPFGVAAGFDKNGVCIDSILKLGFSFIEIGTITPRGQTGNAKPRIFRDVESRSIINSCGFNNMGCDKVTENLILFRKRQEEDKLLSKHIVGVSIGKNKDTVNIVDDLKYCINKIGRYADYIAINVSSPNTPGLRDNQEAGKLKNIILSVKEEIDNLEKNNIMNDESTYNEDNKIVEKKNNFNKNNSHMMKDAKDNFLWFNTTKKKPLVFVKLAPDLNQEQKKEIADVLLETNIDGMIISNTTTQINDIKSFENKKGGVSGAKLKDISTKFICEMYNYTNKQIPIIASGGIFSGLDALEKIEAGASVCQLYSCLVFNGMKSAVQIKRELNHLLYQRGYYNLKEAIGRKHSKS

COc1ccc(C(O)C2C=CC3C(=O)N(c4ccccc4)C(=O)C3N2Nc2ccccc2)c2ccccc12 (centres undefined)
z-score [1]: -1.41 | z-score [2]: -5.12 (inactive) | z-score [3]: -1.42 (inactive) | composite z-score [4]: 0.896 (inactive) | z-score [5]: 1.48 (inactive) | z-score [6]: 0.163 (inactive) | z-score [7]: -1.05 (inactive) | z-score [8]: -0.0025 (inactive) | z-score [9]: -1.95 | composite z-score [10]: -0.0049 | composite z-score [11]: 2.31 (inactive) | composite z-score (XIP peptide (Xip251-270)): 0.573 | z-score [12]: -0.182 | z-score [13]: -1.28 (inactive) | z-score [14]: -0.0153 (inactive) | z-score [15]: -0.861 (inactive)

CC(C)C(=C=CC[C@H](O)c1ccccc1OCCO)CCO
z-score [1]: -0.457 | z-score [2]: -1.39 (inactive) | z-score [3]: -0.0976 (inactive) | composite z-score [4]: -0.757 (inactive) | z-score [5]: 1.17 (inactive) | z-score [6]: 0.0589 (inactive) | z-score [7]: -0.235 (inactive) | z-score [8]: -0.153 (inactive) | z-score [9]: 0.217 | composite z-score [10]: -0.23 | composite z-score [11]: -0.393 (inactive) | composite z-score (XIP peptide (Xip251-270)): 0.81 | z-score [12]: -0.305 | z-score [13]: -3.12 (inactive) | z-score [14]: -0.106 (inactive) | z-score [15]: 0.0237 (inactive)

C=C(COC)/C(=C/C[C@H](OC(C)=O)c1ccccc1OCCO)c1cnc2ccccc2c1
z-score [1]: -0.192 | z-score [2]: 1.36 (inactive) | z-score [3]: -0.885 (inactive) | composite z-score [4]: -2.14 (inactive) | z-score [5]: 1.57 (inactive) | z-score [6]: 1.19 (inactive) | z-score [7]: -0.447 (inactive) | z-score [8]: -0.334 (inactive) | z-score [9]: -0.784 | composite z-score [10]: -0.173 | composite z-score [11]: 0.384 (inactive) | composite z-score (XIP peptide (Xip251-270)): 0.0219 | z-score [12]: -2.82 | z-score [13]: -5.24 (inactive) | z-score [14]: 0.134 (inactive) | z-score [15]: 0.19 (inactive)

Cc1ccc(N2C(=O)c3ccccc3[C@@H](C(=O)NC(C)C)[C@@H]2c2ccc(CO)cc2)nc1
z-score [1]: 1.48 | z-score [2]: -1.69 (inactive) | z-score [3]: 1.09 (inactive) | composite z-score [4]: -0.309 (inactive) | z-score [5]: 0.69 (inactive) | z-score [6]: -0.434 (inactive) | z-score [7]: 0.282 (inactive) | z-score [8]: 0.375 (inactive) | z-score [9]: 1.17 | composite z-score [10]: 0.147 | composite z-score [11]: 0.262 (inactive) | composite z-score (XIP peptide (Xip251-270)): 0.82 | z-score [12]: 0.679 | z-score [13]: -1.68 (inactive) | z-score [14]: 0.364 (inactive) | z-score [15]: 0.43 (inactive)

CC(=O)n1cc(C(O)C2C=CC3C(=O)N(c4ccccc4)C(=O)C3N2Nc2ccc(C#N)cc2)c2ccccc21 (centres undefined)
z-score [1]: -0.592 | z-score [2]: -2.71 (inactive) | z-score [3]: -0.897 (inactive) | composite z-score [4]: -0.796 (inactive) | z-score [5]: 0.956 (inactive) | z-score [6]: -0.129 (inactive) | z-score [7]: -0.698 (inactive) | z-score [8]: -0.119 (inactive) | z-score [9]: -0.189 | composite z-score [10]: 0.147 | composite z-score [11]: 1.16 (inactive) | composite z-score (XIP peptide (Xip251-270)): 0.786 | z-score [12]: 0.429 | z-score [13]: -3.54 (inactive) | z-score [14]: -0.199 (inactive) | z-score [15]: -0.217 (inactive)

COCCOC(=O)N1C(=O)[C@@]2(c3cc(C#CC4(O)CCCCCC4)ccc31)[C@H](c1ccc(O)cc1)N1[C@H](c3ccccc3)[C@H](c3ccccc3)OC(=O)[C@H]1[C@@H]2C(=O)N1CCc2cc(OC)c(OC)cc2C1
z-score [1]: 2.14 | z-score [2]: -0.169 (inactive) | z-score [3]: 0.493 (inactive) | composite z-score [4]: -0.102 (inactive) | z-score [5]: -0.0242 (inactive) | z-score [6]: -0.592 (inactive) | z-score [7]: 0.351 (inactive) | z-score [8]: -0.8 (inactive) | z-score [9]: 0.0494 | composite z-score [10]: -0.313 | composite z-score [11]: -0.455 (inactive) | composite z-score (XIP peptide (Xip251-270)): 0.839 | z-score [12]: 0.0635 | z-score [13]: -0.954 (inactive) | z-score [14]: -0.404 (inactive) | z-score [15]: -0.466 (inactive)

CC1CC/C=C\[C@H]2OC34C=CCN(CCN5CCOCC5)C(=O)[C@H]3N(CCCCCO)C(=O)[C@@H]4C2C(=O)O1 (some centres undefined)
z-score [1]: -0.693 | z-score [2]: -0.501 (inactive) | z-score [3]: 0.183 (inactive) | composite z-score [4]: 1.07 (inactive) | z-score [5]: -0.456 (inactive) | z-score [6]: 0.0357 (inactive) | z-score [7]: 0.408 (inactive) | z-score [8]: 0.45 (inactive) | z-score [9]: -0.977 | composite z-score [10]: 0.33 | composite z-score [11]: -0.173 (inactive) | composite z-score (XIP peptide (Xip251-270)): -1.32 | z-score [12]: -0.143 | z-score [13]: -5.32 (inactive) | z-score [14]: -0.0913 (inactive) | z-score [15]: -0.364 (inactive)

Cc1cc(C)c(C(O)C2C=CC3C(=O)NC(=O)C3N2Nc2ccccn2)c(C)c1 (centres undefined)
z-score [1]: -1.25 | z-score [2]: 0.705 (inactive) | z-score [3]: -1.78 (inactive) | composite z-score [4]: 1.41 (inactive) | z-score [5]: 0.9 (inactive) | z-score [6]: 0.276 (inactive) | z-score [7]: -0.579 (inactive) | z-score [8]: -0.342 (inactive) | z-score [9]: -0.68 | composite z-score [10]: 0.203 | composite z-score [11]: 0.702 (inactive) | composite z-score (XIP peptide (Xip251-270)): 0.103 | z-score [12]: -0.261 | z-score [13]: -3.34 (inactive) | z-score [14]: 0.321 (inactive) | z-score [15]: -0.0098 (inactive)

O=C1C[C@@](C(=O)O)(c2ccc([N+](=O)[O-])cc2)[C@@H](c2ccc(CO)cc2I)N1CC12CC3CC(CC(C3)C1)C2
z-score [1]: -1.79 | z-score [2]: -4.78 (inactive) | z-score [3]: -5.9 (inactive) | composite z-score [4]: -1.49 (inactive) | z-score [5]: 1.34 (inactive) | z-score [6]: -0.326 (inactive) | z-score [7]: -0.401 (inactive) | z-score [8]: -0.0671 (inactive) | z-score [9]: -6 | composite z-score [10]: -0.17 | composite z-score [11]: 0.862 (inactive) | composite z-score (XIP peptide (Xip251-270)): 0.771 | z-score [12]: -1.92 | z-score [13]: -5.13 (inactive) | z-score [14]: 0.288 (inactive) | z-score [15]: 0.285 (inactive)
